Test results reported in PubChem BioAssay AID602350 (Broad Institute, 2012).
Results with a measured potency or affinity are listed apart. Calls of active or inactive are those of the source.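 Rule for the calls: active = absorbance falls by 30% or more versus neutral controls, with a potency fitted within twice the top valid dose; inconclusive = no clear call, values can overlap the other calls; inactive = change opposite to expected direction, plus the rest.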

biological target: Protein disulfide-isomerase (Homo sapiens) (UniProt P07237); experiment: inhibition of PDI-driven insulin aggregation – biochemical, turbidity, absorbance, cherry-picked samples, dose response (AID 602350); settings: recombinant PDI insulin aggregation, absorbance 650 nm, 90 min; series mostly up to 19.5 µM;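 note: 0% = neutral controls and -100% = rutin hydrate positive control wells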
Sequence (P07237 whole entry, looked up): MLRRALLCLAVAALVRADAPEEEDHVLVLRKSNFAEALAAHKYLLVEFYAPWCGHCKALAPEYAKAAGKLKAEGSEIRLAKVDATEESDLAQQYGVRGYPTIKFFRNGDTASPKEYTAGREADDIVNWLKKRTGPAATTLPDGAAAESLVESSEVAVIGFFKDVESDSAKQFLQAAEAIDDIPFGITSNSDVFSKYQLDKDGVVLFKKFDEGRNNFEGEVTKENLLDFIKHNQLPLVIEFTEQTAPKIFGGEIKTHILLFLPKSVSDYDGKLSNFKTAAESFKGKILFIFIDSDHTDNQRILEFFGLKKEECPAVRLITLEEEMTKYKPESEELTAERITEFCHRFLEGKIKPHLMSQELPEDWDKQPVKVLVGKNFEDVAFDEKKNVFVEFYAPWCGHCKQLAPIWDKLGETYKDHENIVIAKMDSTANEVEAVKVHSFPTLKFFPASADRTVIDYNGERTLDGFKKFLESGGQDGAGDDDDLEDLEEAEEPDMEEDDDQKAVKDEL

outcome, inactive:
C[C@H](CO)N1C[C@H](C)[C@H](CN(C)Cc2ccc(Oc3ccccc3)cc2)Oc2c(NS(C)(=O)=O)cccc2C1=O, CC(C)C[C@@H](CN1CCC[C@@H]1CN1C(=O)C(=O)NC[C@@H]1Cc1ccccc1)N1C[C@H](Cc2ccc(O)cc2)N(CCc2ccccc2)C(=O)C1=O, O=C1[C@@H]2C(Cc3ccc(O)cc3)NC3(C(=O)Nc4ccc(F)cc43)[C@@H]2C(=O)N1c1ccccc1 (some centres undefined), Cc1ccc(S(=O)(=O)c2ccc(Oc3cccc(C)c3)cc2)cc1, COc1cc2c(cc1OC)C(C)N(CC(=O)Nc1ccc(S(=O)(=O)N3CCCC3)cc1)CC2 (centres undefined), COc1cc(CCC(=O)OCC(=O)Nc2cc(S(=O)(=O)N3CCOCC3)ccc2Cl)cc(OC)c1OC, COc1ccc(/C=C/C(=O)c2cc(F)ccc2OC(=O)c2ccccc2OC)cc1OC, CN1CCN(Cc2nc3ccccc3c(=O)n2Cc2nc(-c3ccc4ccccc4c3)cs2)CC1, CCOC(=O)C1(CC2CC2)CCN(Cc2cc(Cl)c(O)c(OC)c2)CC1, Cc1cc(C)c(C)c(S(=O)(=O)N2CCC(C(=O)N(C)Cc3nc4ccccc4c(=O)[nH]3)CC2)c1C, N#Cc1ccccc1CSc1nnc(Cc2ccccc2)o1, N#Cc1c(NCCCO)nc(-c2ccco2)c2c1CCCC2, CC[C@]12c3[nH]c4cc(-c5ccco5)ccc4c3CCN1C(=O)[C@@H](CC(=O)NCc1ccco1)C[C@@H]2C(=O)N1CCN(C(=O)c2ccco2)CC1, Cc1noc(C)c1S(=O)(=O)Nc1ccc2c(c1)CC(=O)N([C@@H](C)CO)C[C@@H](C)[C@@H](CN(C)S(=O)(=O)c1ccc(F)cc1)O2, Cn1c(=O)n(CCCOc2ccc(Br)cc2)c2ccccc21, COc1ccc(S(=O)(=O)NCC(c2ccc(F)cc2)N2CCOCC2)cc1Br (centres undefined), CN(C)C(=O)CSc1n[nH]c(-c2ccco2)n1, CCOC(=O)c1c(CN2CCN(C)CC2)n(-c2ccccc2)c2cc(Br)c(O)cc12, CC(=O)Oc1ccccc1C(=O)C=Cc1cccc([N+](=O)[O-])c1, CN(C1=NC(=O)C(CC(=O)Nc2ccc(Br)cc2)S1)c1ccc(O)cc1 (centres undefined), Cc1ccc(O)c(NC(=O)CSc2n[nH]c(-c3ccccc3)n2)c1, O=C(NCc1ccncc1)Nc1cc(Cl)ccc1Cl, Cc1ccc2nsnc2c1NC(=O)c1cccnc1Cl, CCOC(=O)c1ccc2c(c1)nc(SCC(=O)N1CCCCC1)n2CC, CN(c1ccccc1)S(=O)(=O)c1cc(C(=O)N2CCN(c3ncccn3)CC2)ccc1Cl, COc1ccccc1NS(=O)(=O)c1ccc(C)c(C(=O)NCC2(N(C)C)CCCCC2)c1, CC(C)Cn1c(N)c(C(=O)COC(=O)c2ccc(O)cc2)c(=O)n(C)c1=O, COc1ccc(CN(C)C[C@@H]2Oc3c(NS(C)(=O)=O)cccc3C(=O)N([C@H](C)CO)C[C@H]2C)cc1, CC(C)c1ccc(Nc2nc(CC(=O)O)cs2)cc1, O=C1CCC(=O)N1c1nc2nc(-c3ccccc3)cc(-c3ccccc3)n2n1, Cc1ccc(NC2(c3nnnn3CCOC(=O)Nc3ccc(Cl)cc3)CCCCC2)cc1, O=C1C[C@H](c2ccc(O)cc2)Oc2cc(O[C@@H]3O[C@H](CO)[C@@H](O)[C@H](O)[C@H]3O)cc(O[C@@H]3O[C@H](CO)[C@@H](O)[C@H](O)[C@H]3O)c21, CC(=O)NC(Cc1c[nH]c2ccccc12)C(=O)OCC(=O)N1CCN(S(=O)(=O)c2ccc(Cl)cc2)CC1 (centres undefined), CC1(C(=O)Nc2ccc3c(c2)OCCO3)CCN1C(=O)C1(c2ccc(Cl)cc2)CC1 (centres undefined), CN(C)CCCN(C(=O)c1ccc(S(=O)(=O)N2CCCc3ccccc32)cc1)c1nc2ccc(F)cc2s1, CCOC(=O)C1(CCOc2ccccc2)CCN(Cc2ccccc2O)CC1, Cc1cc(C)c2c(=O)n3c(nc2c1)C(Cc1ccc(O)cc1)NC(=O)c1cccnc1-3 (centres undefined), Cc1cccc(C)c1NC(=O)CN1CCNCC1

Activity change, negative = inhibition, inactive:
CC[C@]12c3[nH]c4cc(-c5ccco5)ccc4c3CCN1C(=O)[C@@H](CC(=O)NCCCOC)C[C@@H]2C(=O)N1CCN(C(=O)C2CC2)CC1 0.067% [at 2.1 µM]
